Experimental data from PubChem BioAssay (NCI).
The panel holds about 79,000 compounds, 15% with a hit somewhere; the sample as a whole holds those more often. A number with no mark means an inactive call. Active and inactive are the calls of the source. Rule as the data show it: active = growth inhibition above about 70%; inactive = the rest.

Legend:
[1] = NCI Yeast Anticancer Drug Screen. Data for the rad50 strain (AID 155);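 also: 0% = growth of vehicle-only cultures of the same strain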; conditions: S. cerevisiae rad50 strain growth inhibition; at 50.0 µM; active compounds read high
Summary of the method: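 Cells are treated with compound, grown, and their growth is then scored against vehicle-only cultures of the same repair-deficient yeast strain.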

[2] = NCI Yeast Anticancer Drug Screen. Data for the mec2-1 strain (AID 157); conditions: S. cerevisiae mec2-1 strain, at 50.0 µM, active compounds read high
Summary of the method: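 Strain: mec2-1 (DNA repair/cell cycle alteration). Compound exposure, then growth measured; inhibition expressed relative to vehicle.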

[3] = NCI Yeast Anticancer Drug Screen. Data for the sgs1 mgt1 strain (AID 161);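 also: 0% = growth of cultures given vehicle only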; conditions: S. cerevisiae sgs1 mgt1 strain, at 50.0 µM, active compounds read high
Summary of the method: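 Genetically altered yeast, compound exposure, growth inhibition relative to vehicle.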

[4] = NCI Yeast Anticancer Drug Screen. Data for the cln2 rad14 strain (AID 165);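 also: 0% = growth equal to vehicle treated cultures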; conditions: S. cerevisiae cln2 rad14 strain, at 50.0 µM, active compounds read high
Summary of the method: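 Compounds are applied to the cln2 rad14 yeast strain, and growth is then compared with that of vehicle-treated cultures to give inhibition.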

[5] = NCI Yeast Anticancer Drug Screen. Data for the bub3 strain (AID 167); conditions: S. cerevisiae bub3 mutant strain, at 50.0 µM, active compounds read high
Summary of the method: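 Part of a panel of yeast mutants defective in DNA damage repair or cell cycle regulation. Each strain is grown with compound, and inhibition is calculated relative to solvent-treated cultures.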

[6] = NCI Yeast Anticancer Drug Screen. Data for the mlh1 rad18 strain (AID 175); conditions: S. cerevisiae mlh1 rad18 strain growth inhibition; at 50.0 µM; active compounds read high
Summary of the method: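 Read-out is yeast growth inhibition, calculated against vehicle-only controls. The compound was applied to a strain engineered with DNA damage repair alterations.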

SMILES | growth inhibition [1] | growth inhibition [2] | growth inhibition [3] | growth inhibition [4] | growth inhibition [5] | growth inhibition [6]
O=C(O)CCN1C(=S)CSC1=S | -5.35% | -18.4% | -38.5% | 8.9% | -33.9% | -24.2%
COc1ccc2c(c1)OCC1=C2Oc2ccccc2C1 | 98.2% (active) | 99.3% (active) | 99.1% (active) | 98.6% (active) | 97.9% (active) | 98.8% (active)
CC1=[N+]([O-])C2(CCCC2)N(O)C1(C)C | -13.8% | -0.7% | 9.7% | 19.5% | -6.25% | 12.8%
S=C1N=C(Cl)C2(NN1)c1ccccc1-c1ccccc12 | 17.9% | -16.1% | -1.15% | -14.5% | -11.7% | 32%
CC(C)(C)C(=O)Oc1ccc[nH]c1=O | 23.4% | -13.9% | 2.35% | -27.6% | -13.7% | -2.1%
CCCSS[C@H]1NC(=O)[C@H]1NC(=O)COc1ccccc1 | 31.1% | 8.5% | 1.4% | 3.05% | 19.1% | -3.6%
O=C1OC(=O)C(Cl)=C1Cl | 16.6% | -10.5% | 28.8% | 10.7% | 9.4% | 22.3%
COC(=O)c1nc(N)nc(C(=O)OC)c1C(=O)c1ccc([N+](=O)[O-])cc1 | -20.9% | -23.6% | -37% | -22% | -44.8% | -41%
NC(=O)c1csc(NC2OC(CO)C(O)C(O)C2O)n1 (stereo not drawn) | 23.1% | -8.8% | 0.05% | 14.8% | -0.25% | -0.05%
c1ccc2c(c1)C1OC2c2ccccc21 | -30.2% | -20.3% | -26.4% | -26.3% | -0.4% | -1.25%
C1CSCCSCCSCCS1 | -1.15% | -2.55% | -0.85% | -12.4% | -0.4% | -11.9%
O=c1oc2ccccc2c(O)c1[N+](=O)[O-] | 10.6% | -11.2% | -6.4% | 2.7% | -7.15% | 3.65%
COc1cc2c[n+]3c4c(cccc4c2cc1OC)CC3 | 5.75% | 0.55% | 1.15% | -2.7% | 3.2% | -13.7%
O=[N+]([O-])c1ccc(N=Nc2c(O)[nH]c3ccc(Br)cc23)c([N+](=O)[O-])c1 | 9.75% | -21.2% | 2.15% | -23.1% | -20.6% | 5.5%
CCOC(=O)/C(=C/c1ccc(C(=O)OC)cc1)N(CC)CC | -26.5% | -20.5% | -12.1% | 12.2% | -20.1% | -25.8%
O=C1/C(=C\c2ccccn2)c2ccccc2N1Cc1ccccc1 | 7.6% | 1.25% | 8.75% | 16.9% | 11.2% | 22.3%
COc1ccc(C(=O)/C(Br)=C\C(=O)O)cc1 | 16.8% | 24.4% | 5.4% | 28.6% | 23.9% | 7%
C=C(C)C(=O)NC(N)=NC#N | -44% | -9.25% | -5.4% | -13.8% | -1.55% | 6.15%
Cc1cc(=O)[nH]c2cc(O)c(C(=O)O)cc12 | -2.95% | 3.7% | -0.3% | -54.5% | 1.6% | -8.15%
CC(=O)OCC(=O)COC(C)=O | -4.95% | -6.35% | -8.4% | 8.5% | -2.2% | -8.55%
COc1c(Cl)cc([N+](=O)[O-])cc1Cl | -3.5% | 0.15% | 3.1% | -34.7% | -18.5% | -12.4%

SMILES | growth inhibition [1] | growth inhibition [2] | growth inhibition [3] | growth inhibition [4] | growth inhibition [5] | growth inhibition [6]
N#CC(C#N)=CN1CCCC1 | -19.6% | 9.4% | -6.45% | -12.3% | -5.95% | -1.7%
CCO/C=N/c1oc(-c2ccccc2)nc1C#N | 4.6% | 4.95% | -4.85% | -38.1% | -12.1% | 1.1%
O=[N+]([O-])c1sc2ccccc2c1Br | 98% (active) | 98.7% (active) | 98.8% (active) | 99% (active) | 99.1% (active) | 98.7% (active)
CC(=O)c1c(O)c(Nc2ccccc2)cc2nc3ccccc3nc12 | -4.45% | 3.95% | -0.4% | -10.3% | -8.75% | -23.3%
CCCCN1C(=O)c2ccccc2C1=O | 5.55% | -10.7% | 27.2% | 7.9% | 9.45% | 13.4%
COC(=O)C1CCC[P+]1(C)C (stereo not drawn) | 47.1% | 41.7% | 45.8% | 13.8% | 56.5% | 38.5%
Ic1ccc2c[n+]3ccccc3cc2c1 | -11.7% | 25.9% | 8.85% | -29.8% | 1.75% | -3.95%
CC(=O)Nc1ccc2c(Br)ccc3c2c1CC3 | 0.8% | -1.55% | 4.3% | 0.6% | 6.6% | -4.45%
NC(CS)C(=O)NCCNCCNc1ccc(NCCNCCNC(=O)C(N)CS)c2c1C(=O)c1c(O)ccc(O)c1C2=O (stereo not drawn) | -30.4% | -12.4% | 2.1% | -0.85% | -10.5% | -12.7%
Cc1cnc2[nH]c(-c3ccccc3)cc(=O)c2c1 | -6.7% | -12.6% | -0.9% | -23.2% | -8.25% | -48.5%
C=CCNC(=S)/N=C/C(C(=O)Nc1ccccc1OC)=C(\C)O | -17.4% | -19.2% | -27.3% | -9.85% | -34.5% | -16.3%
CCC(C)NC(=O)c1cccc2c1-c1ccccc1C2=O (stereo not drawn) | -0.05% | -5.15% | 0.35% | 1.4% | 25.2% | 14.4%
O=Cc1c2c(cc3c1CC1(C3)Cc3cc4c(c(C=O)c3C1)CCC4)CCC2 | -26.4% | -40.1% | -25.9% | 3.7% | 26.8% | 1.35%
Nc1nc(N)c2nc(-c3ccc([N+](=O)[O-])cc3)c(=O)[nH]c2n1 | -9.75% | -8.5% | -2.05% | -11.3% | 29.2% | 14.7%
CCSc1nc2ccc(CN3C(=O)c4ccccc4C3=O)cc2s1 | 1.3% | -3.5% | -4.6% | 1.5% | 15.8% | -2.3%
COc1ccccc1N=Nc1c(-c2ccccc2)nn(C(N)=S)c1-c1ccccc1 | 35% | -5.75% | 19.4% | 12.2% | -0.05% | 6.6%
C=CCc1cc(C)ccc1OC(=O)c1cc([N+](=O)[O-])cc([N+](=O)[O-])c1 | 2.85% | -3.4% | 4.55% | -40% | -6.6% | 0.6%
CSC1C(=O)Nc2ccccc21 (stereo not drawn) | -8.5% | -17.6% | 4.1% | -13.1% | – | -3%
COC(=O)c1ccccc1N=NNc1ccc2c(=O)c3ccccc3[nH]c2c1 | 23.8% | 1.7% | 22.1% | 34.5% | – | 66%
CCCSc1n[nH]c(=S)c2nc[nH]c12 | -2% | -24.3% | -14.8% | -5.5% | – | -1.15%
